Data on 48 compounds can be found in PubChem BioAssay AID504333 (National Center for Advancing Translational Sciences (NCATS), 2011).

Among all 360,000 compounds or so, about 16,000 (4.4%) were called active. Roughly 9% stayed inconclusive and do not appear here. Only a selection was taken, and actives are over-represented in it overall. Values without a mark were called inactive. The call rests on the fitted dose curve; in most records, active means well fitted inhibition curve with a large enough effect; inconclusive means small, poorly fitted or top-dose-only effect; inactive means no such curve, though single readings can be large or run the other way.
On the % scale 0 is the no-effect control and ±100 the full control effect; potency means the concentration at half of the fitted maximal effect.

In the assay the target is Bromodomain adjacent to zinc finger domain protein 2B (Homo sapiens) (UniProt Q9UIF8). Kind of assay: qHTS Assay for Inhibitors of BAZ2B. Further: nearly all actives have a fitted effect of over 60% in size. To be noted: AlphaScreen BAZ2B-H3K14Ac peptide displacement; series mostly up to 114 µM; activity change, negative = inhibition: at the top concentration. Summed up: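 Multi-concentration screen (max 110 uM) measuring displacement of acetylated histone H3 peptide from BAZ2B by AlphaScreen, using 50 nM protein, 50 nM peptide and 10 ug/mL streptavidin donor plus Ni-chelate acceptor beads.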
Chain of Bromodomain adjacent to zinc finger domain protein 2B (Homo sapiens) (Q9UIF8 whole entry, looked up, the tested form may be a part): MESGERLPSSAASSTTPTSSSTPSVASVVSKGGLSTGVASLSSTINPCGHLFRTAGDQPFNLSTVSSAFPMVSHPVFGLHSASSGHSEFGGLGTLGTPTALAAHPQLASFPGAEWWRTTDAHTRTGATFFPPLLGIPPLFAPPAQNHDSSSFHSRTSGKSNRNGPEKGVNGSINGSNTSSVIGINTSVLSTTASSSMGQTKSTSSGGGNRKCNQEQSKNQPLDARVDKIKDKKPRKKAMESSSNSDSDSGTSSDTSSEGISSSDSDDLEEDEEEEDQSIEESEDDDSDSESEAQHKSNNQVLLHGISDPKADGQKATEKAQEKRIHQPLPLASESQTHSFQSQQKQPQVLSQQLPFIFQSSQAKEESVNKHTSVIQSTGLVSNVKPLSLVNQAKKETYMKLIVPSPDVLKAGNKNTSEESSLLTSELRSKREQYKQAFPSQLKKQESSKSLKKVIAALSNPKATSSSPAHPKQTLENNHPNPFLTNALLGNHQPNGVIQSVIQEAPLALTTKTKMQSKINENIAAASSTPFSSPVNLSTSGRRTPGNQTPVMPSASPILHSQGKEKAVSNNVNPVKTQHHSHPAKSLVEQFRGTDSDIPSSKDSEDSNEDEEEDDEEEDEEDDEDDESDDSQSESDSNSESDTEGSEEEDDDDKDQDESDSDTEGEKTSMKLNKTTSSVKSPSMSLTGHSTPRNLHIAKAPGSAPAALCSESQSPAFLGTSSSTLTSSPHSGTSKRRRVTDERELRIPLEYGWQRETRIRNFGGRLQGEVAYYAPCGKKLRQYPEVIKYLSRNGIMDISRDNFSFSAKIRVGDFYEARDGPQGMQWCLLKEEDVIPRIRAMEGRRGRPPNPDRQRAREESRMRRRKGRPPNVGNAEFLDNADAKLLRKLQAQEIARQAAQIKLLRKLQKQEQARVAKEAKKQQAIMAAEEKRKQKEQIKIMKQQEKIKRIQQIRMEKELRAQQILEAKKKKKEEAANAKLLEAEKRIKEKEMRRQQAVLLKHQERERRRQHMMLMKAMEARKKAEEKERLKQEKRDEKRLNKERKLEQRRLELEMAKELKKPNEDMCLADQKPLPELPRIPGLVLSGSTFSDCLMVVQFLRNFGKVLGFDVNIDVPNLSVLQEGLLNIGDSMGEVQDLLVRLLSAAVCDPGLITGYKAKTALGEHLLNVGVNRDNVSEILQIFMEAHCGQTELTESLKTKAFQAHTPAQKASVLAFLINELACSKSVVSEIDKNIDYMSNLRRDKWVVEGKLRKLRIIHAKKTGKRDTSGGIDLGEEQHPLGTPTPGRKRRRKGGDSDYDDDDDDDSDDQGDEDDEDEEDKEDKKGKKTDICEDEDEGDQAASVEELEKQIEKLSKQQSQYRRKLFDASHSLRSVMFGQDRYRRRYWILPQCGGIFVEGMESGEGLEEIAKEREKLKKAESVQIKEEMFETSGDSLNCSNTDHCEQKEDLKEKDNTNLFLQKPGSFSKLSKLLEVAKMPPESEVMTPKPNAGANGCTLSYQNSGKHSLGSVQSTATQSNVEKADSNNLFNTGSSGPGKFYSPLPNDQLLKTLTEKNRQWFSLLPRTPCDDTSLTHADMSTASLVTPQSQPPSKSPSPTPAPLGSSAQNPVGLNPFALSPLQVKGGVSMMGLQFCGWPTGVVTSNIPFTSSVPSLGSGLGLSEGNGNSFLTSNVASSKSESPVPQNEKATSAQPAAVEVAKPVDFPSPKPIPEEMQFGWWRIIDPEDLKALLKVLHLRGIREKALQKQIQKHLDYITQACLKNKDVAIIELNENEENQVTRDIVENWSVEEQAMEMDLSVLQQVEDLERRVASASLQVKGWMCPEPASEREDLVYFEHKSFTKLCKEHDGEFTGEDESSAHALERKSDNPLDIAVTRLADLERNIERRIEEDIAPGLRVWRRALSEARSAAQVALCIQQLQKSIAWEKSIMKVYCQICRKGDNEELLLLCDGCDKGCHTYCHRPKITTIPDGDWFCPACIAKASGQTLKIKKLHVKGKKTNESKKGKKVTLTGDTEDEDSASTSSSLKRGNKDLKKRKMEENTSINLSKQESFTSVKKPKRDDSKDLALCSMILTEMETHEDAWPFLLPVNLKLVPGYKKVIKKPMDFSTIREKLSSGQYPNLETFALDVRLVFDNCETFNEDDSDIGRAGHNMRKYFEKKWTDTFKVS
In general terms: qHTS replaces the single test concentration by a dilution series.
Consider `O=C(CSc1ncn[nH]1)NCc1ccc2c(c1)OCO2`, for which the “activity change, negative = inhibition” value is -10.9%.
On the same count and under the same terms, as for `CCCSc1ncc(Cl)c(C(=O)Nc2sc3c(c2C(=O)NCCOC)CCCC3)n1`, the figure is -19.1%.
With `Cc1nnc(C)n1-c1ccc(C(=O)Nc2cccc(Br)c2)cc1`, the “activity change, negative = inhibition” value was 1.73%.
Still for that read-out and setting: as for `CCOc1ccccc1NC(=O)CSc1ncc(S(=O)(=O)c2ccc(C(C)(C)C)cc2)c(=O)[nH]1`, the figure is -14.3%; as for `COc1ccccc1-c1nnc(C2CCN(C(=O)c3ccc(Cl)cc3)CC2)o1`, -15%.
On to `O=C(O)C(c1ccccc1)N1C(=O)/C(=C\c2ccc(-c3cccc(Cl)c3)o2)SC1=S` (stereo not drawn), for which the Potency is 22.4 µM (active).
Regarding `COc1ccccc1C(=O)OCc1cc(=O)n2nc(-c3cccs3)sc2n1`, the “activity change, negative = inhibition” value is -31.5%.
For the compound `Cc1cc(C)c2c(-c3ccc(F)cc3)c(C#N)c(=O)n(C)c2n1`, the “activity change, negative = inhibition” value was -1.61%.
Turning to `CCOc1ccc(CNC(=O)CCc2c(C)nn(-c3ccc(N4CCCCC4)nn3)c2C)cc1`, the “activity change, negative = inhibition” value was -15.5%.
Same read-out and setting: then `CCCCN(C)S(=O)(=O)c1ccc(C(=O)Nc2sc3c(c2C(N)=O)CC(C)(C)NC3(C)C)cc1`, with -0.53%; and `CCS(=O)(=O)N1CCc2cc(C(=O)N3CCN(c4ccccc4OC)CC3)ccc21`, with -2.3%.
On the same count and under the same terms, as for `COc1cccc(C(=O)NC2=NC(c3ccc(N(C)C)cc3)CC(=O)N2)c1` (stereo not drawn), the figure is -14.6%; as for `O=C(O)CCC(=O)N(Cc1ccccc1)Cc1ccccc1`, 1.67%; as for `Nc1ccc(C(=O)NCc2ccccc2)cc1`, -7.75%.
For the compound `COc1ccc(/C=C(\C#N)c2c[nH]c3ccccc23)cc1`, the “activity change, negative = inhibition” value is 3.05%.
On the same count and under the same terms, then `COc1ccc(-c2csc(-c3c(N)c(C(=O)c4ccc(OC)c(OC)c4)n4ccccc34)n2)cc1`, with 1.95%.
The same measure, in the same setting: then `CCCOc1cccc(C(=O)Nc2cccc(NC(=O)c3ccc(C(C)(C)C)cc3)c2)c1`, with -1.31%; and `COc1ccc(C2NC(=O)c3ccccc3N2)cc1` (stereo not drawn), with 1.81%.
With `CCc1cccc(NC(=O)c2cnc(N3CCOCC3)c3ccccc23)c1`, the “activity change, negative = inhibition” value was -0.0325%.
Still for that read-out and setting: then `CCC1CCCCN1C(=O)Cn1c(=O)n(CCCCCC(=O)NCc2ccccc2)c(=O)c2sccc21` (stereo not drawn), with 4.84%.
Consider `CC(=O)N1CCN(c2ccc(NCc3ccc(C(C)C)cc3)cc2)CC1`, for which the Potency is 35.5 µM (active).
On to `Cc1ccc(C(=O)Nc2nc(-c3ccccc3)ns2)cc1`, for which the “activity change, negative = inhibition” value is 1.63%.
`CC(C)(C)Nc1nc(-c2ccccn2)nc2ccccc12`: the Potency is 50.1 µM (active).
As to `O=C(CN1CCN(S(=O)(=O)c2cc(Cl)ccc2Cl)CC1)c1ccc(O)c(O)c1`, the Potency was 44.7 µM (active).
Consider `Cc1nnc(SCC(=O)NCc2ccccc2Cl)c2nn(-c3ccccc3)c(C)c12`, for which the “activity change, negative = inhibition” value was -11.1%.
On the same count and under the same terms, as for `CCN1CCc2nc3sc(C(=O)Nc4ccccc4OC(F)(F)F)c(N)c3cc2C1`, the figure is -35%; as for `COC(=O)c1ccc(/C=N/NC(=O)C(=O)N2CCCCCC2)cc1`, -12.8%; as for `COc1ccc2c(Sc3ccc(C)cc3)c(C(=O)NC(C)c3ccccc3)[nH]c2c1` (stereo not drawn), -17.5%.
Consider `Cc1nc2ccccc2nc1N/N=C/c1ccc(O)cc1O`, for which the Potency was 25.1 µM (active).
With `Cc1ccc(C)c(N2C(=O)N(Cc3c(F)cccc3Cl)c3ccccc3S2(=O)=O)c1`, the “activity change, negative = inhibition” value was -12.1%.
Still for that read-out and setting: as for `Cc1cccc(C(=O)N2CCc3c([nH]c4ccccc34)C2CC(C)C)n1` (stereo not drawn), the figure is -38.1%.
As to `Cc1cccc(N(C)C(=O)CS(=O)(=O)c2cccc3nsnc23)c1`, the “activity change, negative = inhibition” value was 5.25%.
Take `Clc1c(OCCCn2ccnc2)ccc2ccccc12`: the Potency is 39.8 µM (active).
In the case of `CCCn1c2ccccc2c2cnn(CC(=O)NCC3CCN(Cc4ccc(C)cc4)CC3)c(=O)c21`, the “activity change, negative = inhibition” value is -14.3%.
Same read-out and setting: then `Cc1ccc(NC(=O)c2oc3ccc(S(=O)(=O)N4CCCCC4)cc3c2C)cc1Cl`, with 2.57%; and `COc1ccc(Cl)cc1S(=O)(=O)N1CCC(c2ccncc2)CC1`, with -3.34%; and `Cc1nn(Cc2ccc(F)cc2)c(C)c1NC(=O)c1cc(CC(C)C)on1`, with 2.89%.
Still for that read-out and setting: then `Cc1cc(C)c2oc(C(=O)Nc3c(C(=O)Nc4ccccc4)oc4ccccc34)cc(=O)c2c1`, with -1.94%; and `COC(=O)CN1C(=O)C(O)=C(C(C)=O)C1c1ccc([N+](=O)[O-])cc1` (stereo not drawn), with -0.86%.
The same measure, in the same setting: as for `COc1ccc2[nH]cc(CCN3C(=O)c4ccc(C(=O)O)cc4C3=O)c2c1`, the figure is -3.1%.
`Cc1ccc(N(CC(=O)NCc2ccc(Cl)cc2)S(=O)(=O)N(C)C)cc1`: the “activity change, negative = inhibition” value was 2.41%.
With `Clc1ccc(CSc2nncn3c2cc2occc23)cc1`, the Potency was 44.7 µM (active).
For the compound `O=[N+]([O-])c1ccc(Oc2ccc(F)cc2Br)c2ccncc12`, the Potency was 31.6 µM (active).
As for `COc1ccc2c(c1OC)C(=O)N(c1ncn[nH]1)C2`, the Potency is 56.2 µM (active).
With `COc1ccc(C2C=C(c3ccc(Br)cc3)Nc3nc(NS(C)(=O)=O)nn32)cc1` (stereo not drawn), the “activity change, negative = inhibition” value is 3.31%.
On the same count and under the same terms, as for `O=C(CCn1c(=O)c2ccccc2n(Cc2ccc(Cl)cc2)c1=O)NCc1ccc2c(c1)OCO2`, the figure is 2.09%.
With `CCOc1ccc(NC(=O)CCC(=O)N2CC(C)Oc3ccc(C)cc32)cc1` (stereo not drawn), the “activity change, negative = inhibition” value is 0.864%.
Consider `CCOc1ccccc1NC(=O)Cn1c(=O)n(-c2cccc(C)c2)c(=O)c2c1c1cc(OC)ccc1n2C`, for which the “activity change, negative = inhibition” value is -1.41%.
